According to the supplement of paper PMC8728848:
The entries come from a sample that favours the strongest signals as a whole.

B1: Onconase (Rana pipiens), P22069 (protein)
chain: QDWLTFQKKHITNTRDVDCDNIMSTNLFHCKDKNTFIYSRPEPVKAICKGIIASKNVLTTSEFYLSDCNVTSRPCKYKLKKSTNKFCVTCENQAPVHFVGVGSC
B2: Surfactant Protein D (Human); Neck + Carbohydrate Recognition Domain (NCRD) (Homo sapiens) (protein)
chain: MLLFLLSALVLLTQPLGYLEAEMKTYSHRTMPSACTLVMCSSVESGLPGRDRDGREGPRGEKGDPGLPGAAGQAGMPGQAGPVGPKGDNGSVGEPGPKGDTGPSGPPGPPGVPGPAGREGALGKQGNIGPQGKPGPKGEAGPKGEVGAPGMQGSAGARGLAGPKGERGVPGERGVPGNTGAAGSAGAMGPQGSPGARGPPGLKGDKGIPGDKGAKGESGLPDVASLRQQVEALQGQVQHLQAAFSQYKKVELFPNGQSVGEKIFKTAQFVKPFTEAQLLCTQAGGQLASPRSAAENAALQQLVVAKNEAAFLSMTDSKTEGKFTYPTGESLVYSNWAPGEPNDDGGSEDCVEIFTNGKWNDRACGEKRLVVCEF

Experiments:
Assay in all cases: glycan array binding signal (z-score within array); higher = stronger binding
Conditions in all cases: glycan notation: IUPAC condensed, linker removed
[1] = target: Fuc(a1-3)[Gal(b1-4)]GlcNAc(b1-4)Gal(b1-4)[Fuc(a1-3)]GlcNAc
How it was run: (§1)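 The binding signal is a Z-score computed within each array. Data were drawn from 3228 arrays in the Consortium for Functional Glycomics database, restricted to those with a known protein sequence. Scores were averaged over arrays of the same protein sequence at different concentrations or buffers, and over linkers, and negative values can be taken as non-binding.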

Gal(a1-2)Gal = target: Gal(a1-2)Gal
How it was run: as §1

Gal(b1-2)Gal = target: Gal(b1-2)Gal
How it was run: as §1

[2] = target: Gal(b1-3)[Fuc(a1-4)]GlcNAc
How it was run: as §1

[3] = target: Gal(b1-4)GlcNAc(b1-3)Gal(b1-4)[Fuc(a1-3)]GlcNAc(b1-3)Gal(b1-4)[Fuc(a1-3)]GlcNAc
How it was run: as §1

Gal3S(b1-4)Glc6S = target: Gal3S(b1-4)Glc6S
How it was run: as §1

Gal6S(b1-4)Glc6S = target: Gal6S(b1-4)Glc6S
How it was run: as §1

Glc(b1-6)Glc = target: Glc(b1-6)Glc
How it was run: as §1

[4] = target: GlcNAc(b1-2)Gal(b1-3)GlcNAc
How it was run: as §1

GlcNAc(b1-3)GalNAc = target: GlcNAc(b1-3)GalNAc
How it was run: as §1

[5] = target: Neu5Ac(a2-3)Gal(b1-4)GlcNAc(b1-3)Gal(b1-4)[Fuc(a1-3)]GlcNAc
How it was run: as §1

[6] = target: Neu5Ac(a2-6)Gal(b1-4)GlcNAc
How it was run: as §1

[7] = target: Neu5Ac(a2-8)Neu5Ac(a2-8)Neu5Ac(a2-8)Neu5Ac(a2-3)[GalNAc(b1-4)]Gal(b1-4)Glc
How it was run: as §1

[8] = target: Neu5Ac9Ac(a2-6)Gal(b1-4)GlcNAc
How it was run: as §1

[9] = target: Neu5Gc(a2-3)Gal(b1-3)[Fuc(a1-4)]GlcNAc
How it was run: as §1

[10] = target: Fuc(a1-3)[Gal(b1-4)]GlcNAc(b1-3)Gal(b1-3)[Fuc(a1-4)]GlcNAc
How it was run: as §1

[11] = target: Fuc(a1-3)[Gal(b1-4)]GlcNAc(b1-4)Gal(b1-4)[Fuc(a1-3)]GlcNAc(b1-4)Gal(b1-4)[Fuc(a1-3)]GlcNAc
How it was run: as §1

Gal(a1-6)Glc = target: Gal(a1-6)Glc
How it was run: as §1

Gal(b1-3)Gal(b1-4)GlcNAc = target: Gal(b1-3)Gal(b1-4)GlcNAc
How it was run: as §1

Gal(b1-3)GlcNAc = target: Gal(b1-3)GlcNAc
How it was run: as §1

[12] = target: Gal(b1-3)GlcNAc(b1-2)Man(a1-3)[Gal(b1-3)GlcNAc(b1-2)Man(a1-6)]Man(b1-4)GlcNAc(b1-4)GlcNAc
How it was run: as §1

[13] = target: Gal(b1-3)GlcNAc(b1-3)Gal(b1-4)Glc
How it was run: as §1

[14] = target: Gal(b1-3)[Fuc(a1-4)]GlcNAc(b1-3)Gal(b1-4)[Fuc(a1-3)]GlcNAc
How it was run: as §1

[15] = target: Gal(b1-4)GlcNAc(b1-3)[Gal(b1-4)GlcNAc(b1-6)]Gal(b1-4)GlcNAc
How it was run: as §1

Gal6S(b1-4)Glc = target: Gal6S(b1-4)Glc
How it was run: as §1

[16] = target: GlcNAc(b1-3)[GlcNAc(b1-6)]GalNAc
How it was run: as §1

[17] = target: GlcNAc(b1-4)GlcNAc(b1-4)GlcNAc
How it was run: as §1

[18] = target: GlcNAc(b1-4)GlcNAc(b1-4)GlcNAc(b1-4)GlcNAc(b1-4)GlcNAc(b1-4)GlcNAc
How it was run: as §1

[19] = target: Man(a1-2)Man(a1-2)Man(a1-3)Man
How it was run: as §1

[20] = target: Man(a1-2)Man(a1-2)Man(a1-6)[Man(a1-3)]Man
How it was run: as §1

[21] = target: Man(a1-2)Man(a1-3)[Man(a1-2)Man(a1-6)]Man
How it was run: as §1

[22] = target: Man(a1-2)Man(a1-3)[Man(a1-6)]Man(a1-6)[Man(a1-2)Man(a1-3)]Man(b1-4)GlcNAc(b1-4)GlcNAc
How it was run: as §1

[23] = target: Man(a1-2)Man(a1-6)[Man(a1-3)]Man(a1-6)[Man(a1-2)Man(a1-2)Man(a1-3)]Man(b1-4)GlcNAc(b1-4)GlcNAc
How it was run: as §1

[24] = target: Man(a1-3)[Man(a1-6)]Man(a1-6)[Man(a1-2)Man(a1-3)]Man(b1-4)GlcNAc(b1-4)GlcNAc
How it was run: as §1

Neu5Ac(a2-3)Gal = target: Neu5Ac(a2-3)Gal
How it was run: as §1

[25] = target: Neu5Ac(a2-3)Gal(b1-3)[Fuc(a1-4)]GlcNAc(b1-3)Gal(b1-4)[Fuc(a1-3)]GlcNAc
How it was run: as §1

[26] = target: Neu5Ac(a2-3)[GalNAc(b1-4)]Gal(b1-4)Glc
How it was run: as §1

[27] = target: Neu5Ac(a2-3)[Neu5Ac(a2-6)]GalNAc
How it was run: as §1

[28] = target: Neu5Ac(a2-8)Neu5Ac(a2-3)[GalNAc(b1-4)]Gal(b1-4)Glc
How it was run: as §1

[29] = target: Neu5Ac(b2-6)Gal(b1-4)GlcNAc
How it was run: as §1

Binder	glycan array binding signal (z-score) [1]	glycan array binding signal (z-score) (Gal(a1-2)Gal)	glycan array binding signal (z-score) (Gal(b1-2)Gal)	glycan array binding signal (z-score) [2]	glycan array binding signal (z-score) [3]	glycan array binding signal (z-score) (Gal3S(b1-4)Glc6S)	glycan array binding signal (z-score) (Gal6S(b1-4)Glc6S)	glycan array binding signal (z-score) (Glc(b1-6)Glc)	glycan array binding signal (z-score) [4]	glycan array binding signal (z-score) (GlcNAc(b1-3)GalNAc)	glycan array binding signal (z-score) [5]	glycan array binding signal (z-score) [6]	glycan array binding signal (z-score) [7]	glycan array binding signal (z-score) [8]	glycan array binding signal (z-score) [9]	glycan array binding signal (z-score) [10]	glycan array binding signal (z-score) [11]	glycan array binding signal (z-score) (Gal(a1-6)Glc)	glycan array binding signal (z-score) (Gal(b1-3)Gal(b1-4)GlcNAc)	glycan array binding signal (z-score) (Gal(b1-3)GlcNAc)	glycan array binding signal (z-score) [12]	glycan array binding signal (z-score) [13]	glycan array binding signal (z-score) [14]	glycan array binding signal (z-score) [15]	glycan array binding signal (z-score) (Gal6S(b1-4)Glc)	glycan array binding signal (z-score) [16]	glycan array binding signal (z-score) [17]	glycan array binding signal (z-score) [18]	glycan array binding signal (z-score) [19]	glycan array binding signal (z-score) [20]	glycan array binding signal (z-score) [21]	glycan array binding signal (z-score) [22]	glycan array binding signal (z-score) [23]	glycan array binding signal (z-score) [24]	glycan array binding signal (z-score) (Neu5Ac(a2-3)Gal)	glycan array binding signal (z-score) [25]	glycan array binding signal (z-score) [26]	glycan array binding signal (z-score) [27]	glycan array binding signal (z-score) [28]	glycan array binding signal (z-score) [29]
B1	1.21	3.22	2.63	-0.553	2.54	-0.281	0.598	0.027	-0.449	-0.84	-0.671	0.51	2.71	-0.006	1.6																									
B2				-0.233												-0.257	-0.273	-0.083	-0.274	-0.263	-0.275	-0.271	-0.053	-0.29	-0.216	-0.258	-0.24	0.127	6.02	5.46	4.89	6.78	5.33	4.68	-0.243	0.1	-0.277	-0.296	-0.238	-0.288
